mcGAS RapidFire: blocks mouse cGAS cGAMP production. recombinant mouse cGAS, cGAMP by RapidFire MS. inhibition, % at 12.5 µM. 130,000 tested, 0.18% active. AID 1259397;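 active means inhibition of cGAS enzyme activity at or above 60%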;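 further: enzyme stimulated by 45 bp dsDNA with ATP and GTP substrates; cGAMP share of summed cGAMP plus half ATP and half GTP signals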
Of the large screens only hits and unclear results are named; the others gave an inactive call. Many of the other results were omitted from the sample, so hits are more common in it than they were.

CC1(C)CC2=[N+]([O-])CN(O)C2C(C)(C)N1O (configuration not stated)	none
CC[C@@]1(O)C[C@H](O)c2c(cc3c(c2O)C(=O)c2c(O)ccc(O)c2C3=O)[C@H]1C(=O)OC	none
Cc1cccc2cc(CNC(C)Cc3ccco3)c(Cl)nc12 (configuration not stated)	none
CC[C@@]1(O)C[C@H](O[C@H]2C[C@H](N(C)C)[C@H](O)[C@H](C)O2)c2c(cc3c(c2O)C(=O)c2c(O)ccc(O)c2C3=O)[C@H]1C(=O)OC	mcGAS RapidFire 97
CCN(CC)P1(=S)OC(c2cccs2)=Nc2cc(N(C)C)ccc21 (configuration not stated)	none
O=C(Nc1cccc(Cl)c1Cl)c1cccn(Cc2ccccc2)c1=O	none
COC(=O)c1ccccc1NC(=O)c1cccn(Cc2ccc(C(F)(F)F)cc2)c1=O	none
O=C(NCCCN1CCCC1=O)C(C1CCCC1)N1CCN(C(=O)Cc2ccccc2)CC1 (configuration not stated)	none
CC[C@@]1(O)C[C@H](O[C@H]2C[C@H](N(C)C)[C@H](O)[C@H](C)O2)c2c(cc3c(c2O)C(=O)c2c(O)cccc2C3=O)[C@H]1C(=O)OC	mcGAS RapidFire 98
OC1(c2ccc(Cl)cc2)C[N+]2=C(SCCC2)N1Cc1ccccc1 (configuration not stated)	none
Cc1ccc(C(=O)NC2CCN(c3ccc(C#N)c(Cl)c3)CC2)o1	none
NC(=S)N/N=C\c1coc2ccccc2c1=O	mcGAS RapidFire 95
COc1ccc(-n2c(SCC(C)C)nc3ccccc3c2=O)cc1OC	none
Cc1ccc(C)n1C1CC(C)(C)NC(C)(C)C1	none
CC(C)(C)OC(=O)N1C2CCC1C(c1nc(C3CC3)no1)C2 (configuration not stated)	none

Assay outcomes deposited in PubChem by Fisher Drug Discovery Resource Center.
